The target in test [1] is Estrogen receptor (Homo sapiens) + Estrogen receptor beta (Homo sapiens) (UniProt P03372+Q92731). Kind of test: OT_ER_ERaERb_1440: Odyssey Thera (OT) 24-hour HEK293T Protein-Complementation Assay for Estrogen Receptor-alpha/-beta Homodimer (AID 2283356).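 Further: heteromer of ER alpha and ER beta binding domains; hits raise reporter fluorescence and both agonists and antagonists give an increase.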 The gist of the method: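 24 h exposure; HEK293T PCA cells with ERα/ERβ LBD fragments; signal rise in nuclear or whole-cell fluorescence over vehicle.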
Chain of Estrogen receptor (Homo sapiens) + Estrogen receptor beta (Homo sapiens) (P03372 whole entry, looked up, the tested form may be a part): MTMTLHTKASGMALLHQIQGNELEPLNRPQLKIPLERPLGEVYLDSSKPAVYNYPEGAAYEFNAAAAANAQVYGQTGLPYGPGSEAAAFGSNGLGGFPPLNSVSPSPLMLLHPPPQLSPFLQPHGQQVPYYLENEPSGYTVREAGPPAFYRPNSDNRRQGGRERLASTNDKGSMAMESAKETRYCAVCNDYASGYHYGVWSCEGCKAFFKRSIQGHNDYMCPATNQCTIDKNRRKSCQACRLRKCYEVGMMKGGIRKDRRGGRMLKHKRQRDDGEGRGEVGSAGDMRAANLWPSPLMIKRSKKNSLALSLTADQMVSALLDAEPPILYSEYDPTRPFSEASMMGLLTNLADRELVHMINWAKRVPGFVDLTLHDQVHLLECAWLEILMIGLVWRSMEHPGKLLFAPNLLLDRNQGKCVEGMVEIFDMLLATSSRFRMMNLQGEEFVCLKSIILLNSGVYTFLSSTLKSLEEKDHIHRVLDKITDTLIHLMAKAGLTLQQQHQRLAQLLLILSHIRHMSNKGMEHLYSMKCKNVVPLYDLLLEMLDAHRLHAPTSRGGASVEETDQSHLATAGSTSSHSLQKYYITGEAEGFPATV
Chain of Estrogen receptor (Homo sapiens) + Estrogen receptor beta (Homo sapiens) (Q92731 whole entry, looked up, the tested form may be a part): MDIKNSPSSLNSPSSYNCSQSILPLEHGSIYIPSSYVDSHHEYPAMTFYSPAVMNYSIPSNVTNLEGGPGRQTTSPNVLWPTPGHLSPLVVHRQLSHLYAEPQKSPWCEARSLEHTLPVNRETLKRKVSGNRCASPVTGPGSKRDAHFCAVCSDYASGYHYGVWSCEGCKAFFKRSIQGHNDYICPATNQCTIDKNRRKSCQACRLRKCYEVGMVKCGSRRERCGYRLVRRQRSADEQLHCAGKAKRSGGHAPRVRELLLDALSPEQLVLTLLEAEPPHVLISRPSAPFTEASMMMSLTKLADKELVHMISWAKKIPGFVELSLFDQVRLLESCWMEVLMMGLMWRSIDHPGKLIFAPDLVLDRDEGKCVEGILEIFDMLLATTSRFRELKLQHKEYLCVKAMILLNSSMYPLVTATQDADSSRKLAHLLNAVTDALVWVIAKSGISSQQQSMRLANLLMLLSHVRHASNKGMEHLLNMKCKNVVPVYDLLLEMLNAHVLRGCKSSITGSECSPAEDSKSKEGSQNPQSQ

For test [2], the target named is Estrogen receptor beta (Homo sapiens) (UniProt Q92731). Description: OT_ER_ERbERb_0480: Odyssey Thera (OT) 8-hour HEK293T Protein-Complementation Assay for Estrogen Receptor-beta/-beta Homodimer (AID 2283357).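 Further: active means signal gain over DMSO baseline.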 The gist of the method: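 Homodimerization of ER-beta LBD measured by protein-fragment complementation in HEK293T; 8 h dosing; fixed, Draq5 counterstain; fluorescence intensity gain over DMSO baseline, positive fitting direction; laser scanning cytometry.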
Chain of Estrogen receptor beta (Homo sapiens) (Q92731 whole entry, looked up, the tested form may be a part): as above

Test [3] has as its target Nuclear receptor subfamily 1 group I member 2 (Homo sapiens) (UniProt O75469). Kind of test: NVS_NR_hPXR: NovaScreen (NVS) Nuclear Receptor Binding Assay for human Pregnane X Receptor (PXR) (AID 2283365).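 Further: a drop in FRET signal versus DMSO baseline means the compound binds.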 The method, boiled down:
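Read-out: TR-FRET, human PXR, 2 h post-dosing, cell-free. Loss of signal vs DMSO taken as binding activity; 25 uM primary, concentration series secondary.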

For test [4], the target named is Peroxisome proliferator-activated receptor gamma (Homo sapiens) (UniProt P37231). Description: NVS_NR_hPPARg: NovaScreen (NVS) Nuclear Receptor Binding Assay for human Peroxisome Proliferator-activated Receptor gamma (PPARg) (AID 2283370). The method, boiled down: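 Extracted receptor protein, cell-free; compound incubated 2 h then fluorescence polarization read. Baseline: DMSO. Actives from 25 uM duplicate screen re-run across concentrations.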
Chain of Peroxisome proliferator-activated receptor gamma (Homo sapiens) (P37231 whole entry, looked up): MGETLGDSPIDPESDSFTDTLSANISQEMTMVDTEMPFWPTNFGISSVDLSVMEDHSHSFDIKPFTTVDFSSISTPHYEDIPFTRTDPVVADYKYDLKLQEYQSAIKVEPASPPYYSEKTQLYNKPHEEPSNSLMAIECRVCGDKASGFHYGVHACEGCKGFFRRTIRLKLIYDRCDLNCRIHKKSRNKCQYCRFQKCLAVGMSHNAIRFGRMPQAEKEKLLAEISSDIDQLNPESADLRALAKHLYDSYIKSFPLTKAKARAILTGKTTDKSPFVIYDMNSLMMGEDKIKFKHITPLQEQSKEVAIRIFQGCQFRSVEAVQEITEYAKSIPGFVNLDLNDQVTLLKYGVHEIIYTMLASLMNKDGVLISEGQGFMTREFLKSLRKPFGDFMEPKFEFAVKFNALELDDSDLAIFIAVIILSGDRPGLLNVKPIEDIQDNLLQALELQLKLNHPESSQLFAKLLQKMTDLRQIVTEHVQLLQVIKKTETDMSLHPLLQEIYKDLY

Test [5] addresses Estrogen receptor beta (Homo sapiens) (UniProt Q92731). Description: OT_ER_ERbERb_1440: Odyssey Thera (OT) 24-hour HEK293T Protein-Complementation Assay for Estrogen Receptor-beta/-beta Homodimer (AID 2283380).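 Further: scored as signal increase over DMSO baseline for both agonists and antagonists.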 The gist of the method: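 HEK293T cells stably expressing ER beta LBD (aa 310-547) homodimer fragment-complementation reporter, dosed 24 h. Cells formaldehyde-fixed, Draq5-stained; gain in nuclear (agonist) or nuclear plus cytoplasmic (antagonist) fluorescence versus DMSO read by laser scanning cytometry.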

The target in test [6] is Estrogen receptor (Homo sapiens) (UniProt P03372). Description: OT_ERa_GFPERaERE_0480: Odyssey Thera (OT) 8-hour HeLa Transcription Induction Assay for Estrogen Receptor (AID 2283381; active means hit-call score of the fitted dose curve at least 0.9, where 1 is the maximum; inactive means score below 0.9). The method, boiled down:
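GFP-ERE reporter, HeLa, 8 h exposure. Readout: fluorescence microscopy, high-content image analysis. Fit direction positive vs DMSO negative control.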

In test [7] the target is Retinoic acid receptor alpha (Homo sapiens) (UniProt P10276). Description: NVS_NR_hRAR_Antagonist: NovaScreen (NVS) Nuclear Receptor Binding Assay for human Retinoic Acid Alpha Receptor Antagonism (RAR) (AID 2283358). The gist of the method:
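Read-out: time-resolved FRET binding signal, 2 h post-dose, cell-free extracted protein. Antagonism scored as signal loss versus DMSO negative control. Primary single-concentration screen at 25 uM in duplicate; concentration series for actives.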

For test [8] the target is unchanged. Description: NVS_NR_hRARa_Agonist: NovaScreen (NVS) Nuclear Receptor Binding Assay for human Retinoic Acid Alpha Receptor Agonism (RAR) (AID 2283361). The method, boiled down:
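TR-FRET signal, 2 h post-dosing; cell-free extracted protein; DMSO = baseline, positive fitting direction; 25 uM single-point duplicate, then concentration series for actives.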

Test [9] deals with Agonist Androgen Response Element (ARE), AR (gene 367) (UniProt P10275). Description: OT_AR_ARELUC_AG_1440: Odyssey Thera (OT) 24-hour CHO-K1 Luciferase Assay for Agonist Androgen Response Element (ARE) (AID 2283379). The method, boiled down: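 Gain-of-signal reporter endpoint: cells (CHO-K1, hamster) are treated 24 h, luciferin/ATP reagent added, and luminescence compared with DMSO baseline.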
Chain of Agonist Androgen Response Element (ARE), AR (gene 367) (P10275 whole entry, looked up): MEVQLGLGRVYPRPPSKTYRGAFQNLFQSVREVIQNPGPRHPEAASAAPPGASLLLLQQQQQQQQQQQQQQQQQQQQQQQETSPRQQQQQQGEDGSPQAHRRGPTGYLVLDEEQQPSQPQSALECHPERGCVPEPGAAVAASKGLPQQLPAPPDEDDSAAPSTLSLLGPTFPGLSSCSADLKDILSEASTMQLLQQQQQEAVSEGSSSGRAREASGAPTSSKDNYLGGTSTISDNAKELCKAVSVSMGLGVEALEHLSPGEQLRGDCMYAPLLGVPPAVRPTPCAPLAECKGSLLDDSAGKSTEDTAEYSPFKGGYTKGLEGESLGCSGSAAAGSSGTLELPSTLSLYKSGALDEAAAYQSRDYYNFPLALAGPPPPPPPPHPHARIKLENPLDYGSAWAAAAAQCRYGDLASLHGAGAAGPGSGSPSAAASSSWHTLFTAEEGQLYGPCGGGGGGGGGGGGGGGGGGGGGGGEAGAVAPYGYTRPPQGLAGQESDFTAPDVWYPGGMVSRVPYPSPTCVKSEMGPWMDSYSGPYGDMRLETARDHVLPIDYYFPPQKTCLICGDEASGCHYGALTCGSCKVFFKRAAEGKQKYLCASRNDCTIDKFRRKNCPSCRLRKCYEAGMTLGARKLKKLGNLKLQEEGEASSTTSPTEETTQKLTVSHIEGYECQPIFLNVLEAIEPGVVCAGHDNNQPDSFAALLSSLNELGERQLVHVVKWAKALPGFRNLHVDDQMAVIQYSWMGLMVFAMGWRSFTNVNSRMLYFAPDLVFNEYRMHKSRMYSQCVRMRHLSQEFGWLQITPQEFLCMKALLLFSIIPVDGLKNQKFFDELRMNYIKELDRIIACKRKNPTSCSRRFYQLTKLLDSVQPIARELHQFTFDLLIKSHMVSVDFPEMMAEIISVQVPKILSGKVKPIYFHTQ

Test [10] deals with rat Mineralocorticoid Receptor (MR), Nr3c2 (gene 25672) (UniProt P22199). Kind of test: NVS_NR_rMR: NovaScreen (NVS) Nuclear Receptor Binding Assay for rat Mineralocorticoid Receptor (MR) (AID 2283355). The gist of the method: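 Radioligand displacement, scintillation readout; tissue source adrenalectomized rat brain supernatant. Read 24 h post-dose. Screened in duplicate at 25 uM, DMSO negative control, controls on every plate; actives re-run in concentration series.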

Test [11] deals with human Peroxisome Proliferator-activated Receptor alpha (PPARa), PPARA (gene 5465) (UniProt Q07869). Kind of test: NVS_NR_hPPARa: NovaScreen (NVS) Nuclear Receptor Binding Assay for human Peroxisome Proliferator-activated Receptor alpha (PPARa) (AID 2283359).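 Further: activity means loss of TR-FRET signal versus DMSO baseline.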 The gist of the method: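 TR-FRET signal measured at 1 h post-dosing; loss-of-signal versus DMSO negative control taken as activity. Extracted gene-protein, cell-free format. Initial single-point duplicates at 25 uM, then concentration-response retests.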
Chain of human Peroxisome Proliferator-activated Receptor alpha (PPARa), PPARA (gene 5465) (Q07869 whole entry, looked up): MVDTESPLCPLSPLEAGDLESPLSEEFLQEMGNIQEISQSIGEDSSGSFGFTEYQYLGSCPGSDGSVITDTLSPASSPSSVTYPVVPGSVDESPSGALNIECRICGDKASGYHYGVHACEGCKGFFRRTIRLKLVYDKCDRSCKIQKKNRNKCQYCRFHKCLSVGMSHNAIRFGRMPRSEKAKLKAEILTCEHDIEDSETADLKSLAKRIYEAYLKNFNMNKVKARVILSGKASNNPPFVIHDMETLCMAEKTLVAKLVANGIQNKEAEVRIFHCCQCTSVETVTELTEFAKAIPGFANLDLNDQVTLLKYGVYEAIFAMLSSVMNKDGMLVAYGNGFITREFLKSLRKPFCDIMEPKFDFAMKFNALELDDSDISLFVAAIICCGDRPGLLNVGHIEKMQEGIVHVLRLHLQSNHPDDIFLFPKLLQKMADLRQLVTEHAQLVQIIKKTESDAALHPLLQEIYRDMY

In test [12] the target is PGR (gene 5241) (UniProt P06401). Description: NVS_NR_hPR: NovaScreen (NVS) Nuclear Receptor Binding Assay for human Progestron Receptor (PR) (AID 2283360).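 Further: active means loss of bound radioligand signal versus DMSO baseline.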 The method, boiled down:
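T47D lysate; tritiated or iodinated radioligand; scintillation count at 18 h. DMSO = negative control/baseline. Primary: 25 uM, duplicate. Secondary: concentration series for actives.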

The test system of test [13] is guinea pig Dopamine Transporter (DAT), gene 100714898. Kind of test: NVS_TR_gDAT: NovaScreen (NVS) Transporter Assay for guinea pig Dopamine Transporter (DAT) (AID 2283369).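 Further: active compounds lower bound radioligand signal relative to DMSO.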 The method, boiled down:
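Primary pass: duplicate wells at 25 uM, threshold e.g. 30% inhibition. Follow-up: singleton concentration-response, highest 50 uM. Radioligand binding on guinea pig striatal membranes, 2 h, filtration scintillation detection.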

Test [14] concerns rat Norepinephrine Transporter (NET), gene 83511. Description: NVS_TR_rNET: NovaScreen (NVS) Transporter Assay for rat Norepinephrine Transporter (NET) (AID 2283373). The gist of the method:
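Competitive radioligand displacement at the rat NET using forebrain membrane preparations, 1 h incubation, filter-based scintillation readout. Primary testing in duplicate at a single 25 uM concentration; confirmed actives retested across concentrations.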

For test [15], the target named is human Dopamine Transporter (DAT), SLC6A3 (gene 6531) (UniProt Q01959). Kind of test: NVS_TR_hDAT: NovaScreen (NVS) Transporter Assay for human Dopamine Transporter (DAT) (AID 2283374).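 Further: activity means loss of bound radioligand signal relative to DMSO.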 The method, boiled down: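 hDAT membranes + tritiated/iodinated radioligand, competitive displacement; 1 h; filter scintillation readout. Single conc 25 uM (duplicate), then conc-response for actives. DMSO = negative control.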

Test [16] addresses rat Serotonin Transporter (SERT), Slc6a4 (gene 25553) (UniProt P31652). Kind of test: NVS_TR_rSERT: NovaScreen (NVS) Transporter Assay for rat Serotonin Transporter (SERT) (AID 2283375). The gist of the method: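 Using rat forebrain membrane SERT, test chemicals compete with a radioligand for 1 hour, and bound counts are taken by filter-based scintillation. Screening starts at 25 uM in duplicate, followed by concentration series for actives.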

Test [17] concerns the target human Norepinephrine Transporter (NET), SLC6A2 (gene 6530) (UniProt P23975). Description: NVS_TR_hNET: NovaScreen (NVS) Transporter Assay for human Norepinephrine Transporter (NET) (AID 2283377).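 Further: cell-free membrane protein extracted from CHO cells expressing human NET; displacement of radioligand from human NET seen as loss of scintillation signal.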 The gist of the method: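 CHO cell extracts expressing the transporter; tritiated or iodinated tracer displaced competitively; filtration plus scintillation readout at 1 h. Single-point duplicates at 25 uM, concentration series for follow-up; activity = signal drop relative to DMSO.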

The target in test [18] is human Thyroid Receptor Alpha (TRa), THRA (gene 7067) (UniProt P10827). Kind of test: NVS_NR_hTRa_Antagonist: NovaScreen (NVS) Nuclear Receptor Binding Assay for human Thyroid Receptor Alpha Antagonism (TRa) (AID 2283362).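 Further: activity is loss of signal relative to DMSO baseline.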 The gist of the method:
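In this biochemical format, receptor protein is dosed with chemical and read after 1 hour via AlphaLISA. Decreases from the DMSO baseline indicate antagonist activity; screening used 25 uM in duplicate before concentration-response confirmation.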

Each structure is given as a SMILES string. “And” between values parts separate entries of the source, which are not always exact repeats. Equal entries are not always repeated. Inconclusive results are not listed. Some compounds were tested as several samples or in several runs, with calls that do not always agree. The source made the active and inactive calls. How the source made its calls, unless noted: active means hit-call score of the fitted dose curve at least 0.9, where 1 is the maximum; inconclusive means response in the unintended direction; inactive means score below 0.9.

Chain of Nuclear receptor subfamily 1 group I member 2 (Homo sapiens) (O75469 whole entry, looked up): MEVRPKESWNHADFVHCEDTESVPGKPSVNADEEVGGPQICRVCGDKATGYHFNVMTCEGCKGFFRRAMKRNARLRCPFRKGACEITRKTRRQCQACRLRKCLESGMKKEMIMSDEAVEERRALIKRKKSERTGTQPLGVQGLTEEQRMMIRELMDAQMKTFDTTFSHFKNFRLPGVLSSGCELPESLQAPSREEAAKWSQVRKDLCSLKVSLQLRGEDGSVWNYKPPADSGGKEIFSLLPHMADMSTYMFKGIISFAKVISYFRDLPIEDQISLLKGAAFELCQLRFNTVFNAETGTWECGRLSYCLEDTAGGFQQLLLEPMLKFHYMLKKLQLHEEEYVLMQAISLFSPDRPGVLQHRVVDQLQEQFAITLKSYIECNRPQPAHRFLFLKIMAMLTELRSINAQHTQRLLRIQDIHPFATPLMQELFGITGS
Chain of Estrogen receptor (Homo sapiens) (P03372 whole entry, looked up): as the sequence (P03372 whole entry, looked up, the tested form may be a part) above
Chain of human Norepinephrine Transporter (NET), SLC6A2 (gene 6530) (P23975 whole entry, looked up): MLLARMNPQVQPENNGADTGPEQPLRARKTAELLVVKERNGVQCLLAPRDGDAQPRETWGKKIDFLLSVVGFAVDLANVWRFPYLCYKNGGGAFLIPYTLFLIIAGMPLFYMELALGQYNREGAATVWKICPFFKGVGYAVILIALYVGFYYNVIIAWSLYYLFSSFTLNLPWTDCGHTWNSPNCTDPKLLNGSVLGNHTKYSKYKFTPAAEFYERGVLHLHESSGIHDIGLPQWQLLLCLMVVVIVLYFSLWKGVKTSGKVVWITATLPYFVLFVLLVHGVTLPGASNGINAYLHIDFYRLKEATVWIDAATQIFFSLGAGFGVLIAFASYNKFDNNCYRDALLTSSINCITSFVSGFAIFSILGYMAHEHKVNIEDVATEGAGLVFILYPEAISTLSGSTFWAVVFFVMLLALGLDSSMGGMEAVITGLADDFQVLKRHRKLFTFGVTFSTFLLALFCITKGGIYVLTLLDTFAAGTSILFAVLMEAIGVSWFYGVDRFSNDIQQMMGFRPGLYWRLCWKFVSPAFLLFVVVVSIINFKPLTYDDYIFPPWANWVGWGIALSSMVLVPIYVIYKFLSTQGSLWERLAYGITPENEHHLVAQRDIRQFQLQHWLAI
Chain of Retinoic acid receptor alpha (Homo sapiens) (P10276 whole entry, looked up): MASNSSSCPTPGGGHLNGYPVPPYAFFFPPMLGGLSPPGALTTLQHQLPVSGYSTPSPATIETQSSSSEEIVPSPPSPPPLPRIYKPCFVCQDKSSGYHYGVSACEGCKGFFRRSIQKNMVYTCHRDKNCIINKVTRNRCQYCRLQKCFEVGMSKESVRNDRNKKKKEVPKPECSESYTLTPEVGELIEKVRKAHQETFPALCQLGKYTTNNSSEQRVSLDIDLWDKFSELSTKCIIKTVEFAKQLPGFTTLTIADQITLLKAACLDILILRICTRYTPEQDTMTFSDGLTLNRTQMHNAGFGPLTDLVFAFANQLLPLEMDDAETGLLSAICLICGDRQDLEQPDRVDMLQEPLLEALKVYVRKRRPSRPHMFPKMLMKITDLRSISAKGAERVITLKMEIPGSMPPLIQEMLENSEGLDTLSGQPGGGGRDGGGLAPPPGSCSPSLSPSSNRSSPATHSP

As to `CCCCCC1CCC(=O)O1` (configuration not stated), the outcome in [1], in test [2], in test [3], in test [4], in test [5] and in [6] was inactive.
With `CCO[Si](CC)(OCC)OCC`, the result in test [1], in test [2], in [7], in [8], in [3] and in test [9] was inactive. The molecule was called inactive in test [5].
As to `CCC(C)(C)C1CCC(OC)CC1` (configuration not stated), the outcome in test [1], in test [2], in test [3] and in [5] was inactive.
As to `COc1cc(OC)c2ccc(=O)oc2c1`, the result in test [1], in [2], in [4], in test [9] and in test [5] was inactive.
In the case of `CCNC(=S)NCC`, the outcome in test [1], in test [2], in test [3], in test [5] and in test [6] was inactive.
Turning to `OC[C@H]1O[C@@H](O[C@H]2[C@H](O)[C@@H](O)[C@H](O)O[C@@H]2CO)[C@H](O)[C@@H](O)[C@H]1O`, the outcome in test [1], in [2], in test [9] and in test [5] was inactive.
As to `CC(C)(C)c1ccc(S)cc1`, the result in test [1], in [2], in test [4], in [5] and in [6] was inactive.
What is called AC50 is the midpoint of the concentration-response curve, whichever way the signal moves. Consider `CCCCCCCCOC(=O)c1ccc(O)cc1`, for which the half-maximal activity concentration (AC50) is 24 µM (active) in test [1], 8.39 µM (active) in test [2], 5.35 µM (active) in test [5] and 3.7 µM (active) in [6]. In test [7], the call was inactive.
On to `CCCCCCCCCCO[C@@H]1O[C@H](CO)[C@@H](O)[C@H](O)[C@H]1O`, for which the outcome in test [1], in test [2], in test [4], in test [5] and in test [6] was inactive.
For the molecule `NC(=O)c1cccnc1`, the outcome in [1], in test [2], in [4], in test [5] and in [6] was inactive.
Turning to `CCCCCCOc1ccc(O)cc1`, the AC50 is 11.9 µM (active) in test [1], 11.9 µM (active) in test [2], 12 µM (active) in [5] and 88.9 µM (active) in test [6]. Moreover, the molecule was called inactive in [3], in [4] and in test [9].
`C#C[C@]1(O)CC[C@H]2[C@@H]3CCc4cc(O)ccc4[C@H]3CC[C@@]21C`: the half-maximal activity concentration (AC50) in test [10] is 3.63 µM (active); in test [12] it was 221 nM (active); in test [13], 1.32 µM (active); in [4], 15.6 µM (active); in [14], 5.14 µM (active); in test [15] it was 463 nM (active). Further, the AC50 in [16] was 2.39 µM (active); in test [17], 514 nM (active) and 517 nM (active) and 623 nM (active). Besides, the result in test [11] and in [4] was inactive.
For the molecule `CC(C)(C)C1CCC(O)CC1` (configuration not stated), the outcome in test [1], in test [2], in test [4] and in [6] was inactive.
Consider `O=S(=O)(O)c1cc(S(=O)(=O)O)c2c(N=Nc3ccccc3)c(O)ccc2c1`, for which the outcome in test [1], in test [2], in test [18], in [5] and in [6] was inactive.
With `FC(F)(F)c1ccc(Cl)c(Cl)c1`, the outcome in test [1], in [2], in [9], in [5] and in [6] was inactive.
Take `C[C@]12CC[C@@H]3c4ccc(O)cc4CC[C@H]3[C@@H]1CC[C@@H]2O`: the AC50 in test [10] is 4.96 µM (active); in test [13], 1.74 µM (active); in test [15] it was 170 nM (active). Moreover, the molecule was classed as inactive in test [3] and in [4].
In the case of `CCCCCCCCCCOC(=O)c1ccccc1C(=O)OCCCCCCCC`, the outcome in [1], in test [2], in test [3], in test [9] and in test [5] was inactive.

These data come from PubChem BioAssay (EPA / NIEHS).
